Measurements from PubChem BioAssay (NCATS).
Results filed as inconclusive are left out. Activity calls are given as the source filed them. Calls follow the shape of the dose curve; as a rule, active = well fitted inhibition curve with a large enough effect; inconclusive = small, poorly fitted or top-dose-only effect; inactive = flat fitted curve, though single readings scatter.

What was measured:
Test in all cases: qHTS profiling for inhibitors of Plasmodium falciparum proliferation (AID 504749); also: nearly all actives have a fitted effect of over 60% in size
Details in all cases: P. falciparum in erythrocytes, SYBR Green DNA, 72 h; series mostly up to 28.7 µM
CP262 = tested on: CP262
Procedure, shortened: (§1)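 P. falciparum-infected erythrocytes (0.3% parasitemia, 2.5% hematocrit final) were exposed to compounds for 72 h at 37 C in 5% CO2, then lysed with SYBR Green buffer overnight at room temperature; parasite DNA fluorescence was normalized to artemisinin and DMSO controls.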

CP265 = tested on: CP265
Procedure, shortened: as §1

CP266 = tested on: CP266
Procedure, shortened: as §1

CP268 = tested on: CP268
Procedure, shortened: as §1

CP269 = tested on: CP269
Procedure, shortened: as §1

CP286 = tested on: CP286
Procedure, shortened: as §1

CP291 = tested on: CP291
Procedure, shortened: as §1

CP297 = tested on: CP297
Procedure, shortened: as §1

CP305 = tested on: CP305
Procedure, shortened: as §1

CP325 = tested on: CP325
Procedure, shortened: as §1

CP329 = tested on: CP329
Procedure, shortened: as §1

CP335 = tested on: CP335
Procedure, shortened: as §1

DFO2036 = tested on: DFO2036
Procedure, shortened: as §1

DIV14 = tested on: DIV14
Procedure, shortened: as §1

DIV17 = tested on: DIV17
Procedure, shortened: as §1

DIV30 = tested on: DIV30
Procedure, shortened: as §1

Dd2 = tested on: Dd2
Procedure, shortened: as §1

ECU = tested on: ECU
Procedure, shortened: as §1

FAB9 = tested on: FAB9
Procedure, shortened: as §1

GB4 = tested on: GB4
Procedure, shortened: as §1

HB3 = tested on: HB3
Procedure, shortened: as §1

ICS = tested on: ICS
Procedure, shortened: as §1

JCK = tested on: JCK
Procedure, shortened: as §1

N140 = tested on: N140
Procedure, shortened: as §1

P93_24 = tested on: P93_24
Procedure, shortened: as §1

P94_40 = tested on: P94_40
Procedure, shortened: as §1

PAD = tested on: PAD
Procedure, shortened: as §1

PC49 = tested on: PC49
Procedure, shortened: as §1

SC27B = tested on: SC27B
Procedure, shortened: as §1

TAB109 = tested on: TAB109
Procedure, shortened: as §1

TAB113 = tested on: TAB113
Procedure, shortened: as §1

TAB165 = tested on: TAB165
Procedure, shortened: as §1

Measured: Potency

C[C@@H]1O[C@@H](O[C@H]2C[C@@H](O)[C@@]3(CO)[C@H]4[C@H](O)C[C@]5(C)[C@@H](C6=CC(=O)OC6)CC[C@]5(O)[C@H]4CC[C@@]3(O)C2)[C@@H](O)[C@H](O)[C@H]1O
inactive: all assays above
